L3MBTL1 block = blocks human L3MBTL1; AlphaScreen L3MBTL1–H3K9me1 peptide binding; Potency, µM (top dose mostly 57.1 µM), actives largely listed as inhibitors; 0.66% of 230,000 active; Q9Y468; further: nearly all actives have a fitted effect of over 60% in size
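L3MBTL1 50 nM + b-AHA-H3(1-15)K9me1 75 nM, 30 min RT; compound added, 30 min RT; streptavidin donor/Ni-chelate acceptor beads 10 ug/mL each final, 30 min RT dark; AlphaScreen read.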
JMJD2A Tudor = JMJD2A Tudor domain (human) inhibition. AlphaScreen JMJD2A-Tudor / H3K4me3 peptide binding. Potency, µM (titrated, usually from 114 µM), usual class: inhibitors. 4.4% of 390,000 active. AID 504339; further: nearly all actives have a fitted effect of over 50% in size
HP1b binding inh = inhibitors of HP1-beta chromodomain binding to methylated histone tails | 0.56% of 390,000 active | P83916 | Potency, µM (highest dose often 114 µM), actives largely listed as inhibitors | AlphaScreen HP1-beta / biotin-H3K9me3 peptide binding; further: nearly all actives have a fitted effect of over 70% in size
Target sequence (P83916 whole entry, looked up): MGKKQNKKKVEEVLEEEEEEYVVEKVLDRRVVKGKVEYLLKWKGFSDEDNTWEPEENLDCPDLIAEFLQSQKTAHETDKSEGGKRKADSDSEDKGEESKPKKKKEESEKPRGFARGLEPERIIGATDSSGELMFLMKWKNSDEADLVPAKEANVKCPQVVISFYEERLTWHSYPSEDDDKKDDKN
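HP1-beta protein (50 nM final) preincubated 30 min at room temperature with biotinylated H3(1-18)K9me3 peptide (50 nM) in PBS pH 7.4, 0.01% Tween-20, then compound added for 30 min. AlphaScreen streptavidin donor/nickel chelate acceptor beads (10 ug/mL final), 30 min dark, luminescence read.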
BAZ2B inh = inhibitors of human BAZ2B bromodomain | 4.4% of 360,000 active | Q9UIF8 | AID 504333 | AlphaScreen BAZ2B-H3K14Ac peptide displacement | Potency, µM (doses to about 114 µM), most hits filed as inhibitors; further: nearly all actives have a fitted effect of over 60% in size
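BAZ2B (50 nM) with biotin-H3(5-23)K14Ac peptide (50 nM) in PBS pH 7.4, 0.01% Tween-20, preformed 30 min, then compound 30 min at room temperature; top concentration 110uM. AlphaScreen streptavidin donor/nickel chelate acceptor beads (10 ug/mL final), 20 min dark, signal read.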
G9a block = G9a (human) methyltransferase inhibition. G9a H3K9 monomethylation, AlphaScreen, 2 h. 8.8% of 350,000 active. AID 504332. Potency, µM (highest dose often 102 µM), hits mostly inhibitors. Q96KQ7; further: nearly all actives have a fitted effect of over 75% in size
Target sequence (Q96KQ7 913-1193 limits assumed): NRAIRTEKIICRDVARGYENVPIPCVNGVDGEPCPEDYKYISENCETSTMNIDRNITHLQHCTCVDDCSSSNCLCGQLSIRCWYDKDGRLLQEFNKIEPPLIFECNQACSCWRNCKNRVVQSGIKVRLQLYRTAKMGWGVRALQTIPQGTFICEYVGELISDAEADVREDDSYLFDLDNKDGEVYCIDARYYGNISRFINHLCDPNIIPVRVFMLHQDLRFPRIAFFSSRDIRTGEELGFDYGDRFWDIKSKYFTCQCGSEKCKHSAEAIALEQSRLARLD
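G9a (20 nM) preincubated 15 min RT with compounds, then 500 nM biotinylated H3K9 peptide and 20 uM SAM added; 2 h RT reaction. Monomethyl-H3K9 product detected by AlphaScreen with anti-H3K9me1 antibody, streptavidin donor and anti-rabbit IgG acceptor beads.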
Numbers stand for hits; n = inactive; u = inconclusive; x = no result shown; [ ] = remark or other dose. Only some compounds are listed: those with a hit (about 11% of all), similar ones and a draw of the others. The call rests on the fitted dose curve; in most records, active means well fitted inhibition curve with a large enough effect; inconclusive means small, poorly fitted or top-dose-only effect; inactive means no such curve, though single readings can be large or run the other way.

SMILES	L3MBTL1 block	JMJD2A Tudor	HP1b binding inh	BAZ2B inh	G9a block
CC1=NN(c2nc(-c3ccc(C)cc3)cs2)C(=O)C1N=Nc1cccc(O)c1 (stereo not given)	u	14.1µM	u	u	39.8µM
CCc1cccc(C)c1NC(=O)CN(C)S(=O)(=O)c1cccc2nsnc12	x	n	n	x	n
CCOc1ccc(C(=O)Nc2cc3c(cc2N2CCCC2)n(C)c(=O)c(=O)n3C)cc1OCC	x	n	n	n	u
O=C(Nn1c(Cc2cccs2)nc2ccccc2c1=O)c1cccs1	n	n	n	n	50µM
Cc1ccccc1-c1nnc(CN2CCN(c3ccccn3)CC2)o1	x	n	n	n	n
CCOc1ccc(Nc2nc(Cc3nnc(SCC(=O)O)o3)cs2)cc1	u	89.1µM	n	u	50.1µM
Cc1ccc(OCC(O)CN2CCN(c3ccc(C)cc3)CC2)cc1 (stereo not given)	n	n	n	n	n
COc1ccc(OCC(O)CN2CCN(Cc3ccc4c(c3)OCO4)CC2)cc1 (stereo not given)	n	n	n	n	20µM
O=C(COc1ccc(C(=S)N2CCOCC2)cc1Cl)Nc1ccccc1Cl	x	n	n	n	7.1µM
C/C=C/c1ccc(OCCN2CCc3ccccc3C2)c(OC)c1	n	0.89µM	u	u	45µM
CCOC(=O)c1sc2nccc(OC)c2c1N=CN(C)C	n	n	n	n	n
O=C(c1ccc(CS(=O)c2ccccc2Cl)o1)N1CCN(c2ccccn2)CC1 (stereo not given)	x	n	n	n	89.1µM
CCN(C(=O)C1CCN(S(=O)(=O)c2ccc3c(c2)CCCN3C(=O)C2CCC2)CC1)c1cccc(C)c1	x	n	n	n	n
CN(C)CCCNCC(=O)NN(c1ccccc1)c1ccccc1	x	0.79µM	n	32µM	n
Cc1cc2cc(C(c3nnnn3Cc3ccco3)N3CCc4ccccc4C3)c(=O)[nH]c2cc1C (stereo not given)	x	n	n	44.7µM	u
O=C(Nc1nnc(C2=COCCO2)o1)c1ccc(Cl)cc1	n	79µM	n	56µM	n
Cc1ccccc1OCc1nc2ccccc2c(=O)n1/N=C/c1c[nH]c2ccccc12	n	n	n	n	n
Cc1cccc(C)c1OCC(=O)NCC1(N2CCOCC2)CCCCC1	x	n	n	n	n
Cc1cc(C(=O)CSc2nc(N)cc(N)n2)c(C)n1C1CC1	x	u	n	n	u
CC1CN(Cc2ccccc2Cl)CC(C)O1 (stereo not given)	x	4.5µM	u	32µM	8.9µM
O=C(NCCn1c(C(F)(F)F)nc2cc(C(F)(F)F)ccc21)[C@H]1CCCN1c1nc(CN2CCCCC2)cs1	n	n	n	n	71µM
CC1=NN(c2ccc(C)cc2)C(=O)/C1=C/c1ccc(-c2cc([N+](=O)[O-])ccc2O)o1	32µM	32µM	32µM	n	x
Cc1nc(C)c(-c2csc(Nc3ccc(O)c(C(=O)O)c3)n2)s1	n	n	n	u	79µM
CC(=O)N1CCC(=NNS(=O)(=O)c2ccc(C)c([N+](=O)[O-])c2)CC1	x	n	n	n	11µM
Cc1cc(C=C2C(=O)c3ccccc3C2=O)c(C)n1-c1ccccc1	n	n	n	n	n
SMILES	L3MBTL1 block	JMJD2A Tudor	HP1b binding inh	BAZ2B inh	G9a block
Cc1ccccc1C(=O)Nc1cccc(OCc2cc(=O)n3cccc(C)c3n2)c1	x	n	n	n	n
CC(=O)Nc1ccc(NC(=O)C2(c3cccs3)CCOCC2)cc1	x	45µM	n	n	n
CCOC(=O)C1=C(N)Oc2cc(C)n(C)c(=O)c2C1c1ccncc1 (stereo not given)	n	n	n	n	50µM
COc1ccc(-c2noc(CN(C(=O)COc3cc(C)c(Br)c(C)c3)C(C)C)n2)cc1	x	n	n	n	n
COc1cccc(CNC(=O)c2c(C)nn(-c3cccc(C)c3)c2-n2cccc2)c1	x	n	n	n	n
CC(=O)NC(C)c1cc(Cl)c2ccccc2c1O (stereo not given)	n	n	n	n	n[0.501 µM]
CCOC(=O)c1c(NC(=O)c2ccccc2Cl)sc2c1CCc1ccccc1-2	n	n	n	n	4.47µM
CCCCOC(=O)Nc1ccc(C(N)=O)cc1	x	n	n	n	n
CC1=C(C#N)C(NC(=O)c2ccccc2)(C(F)(F)F)C(=O)N1 (stereo not given)	x	n	n	n	n
CN1CCN(C(c2ccc(Br)cc2)c2cc(Cl)c3cccnc3c2O)CC1 (stereo not given)	x	50µM	u	45µM	7.9µM
CC(NC(=O)c1cccc(S(=O)(=O)N2CCN(Cc3ccccc3)CC2)c1)c1ccc(Br)cc1 (stereo not given)	x	n	n	n	x
Cc1ccc(/C=N/NC(=O)c2cccs2)cc1[N+](=O)[O-]	n	n	n	n	n
COc1ccc(OC)c(C2CC(=O)Nc3c2c(=O)n(C)c2ncnn32)c1 (stereo not given)	x	n	n	u	n
COc1cccc(C2C(C#N)=C(N)Oc3cc(C)n(Cc4ccccn4)c(=O)c32)c1OC (stereo not given)	n	n	n	n	n[2.33 µM]
O=C(c1cccc(F)c1)N1CCN(Cc2ccc3c(c2)OCO3)CC1	n[2.29 µM]	1µM	u	50.1µM	n[0.501 µM]
Cc1nc2sc(C(c3ccco3)N3CCN(C(c4ccccc4)c4ccccc4)CC3)c(O)n2n1 (stereo not given)	u	50.1µM	n	u	25.1µM
Cc1ccc(-c2nnc(SCC(=O)Nc3cccnc3Cl)n2N)cc1	n	n	n	x	x
CCN1C(=O)C2CCCCN2c2ccc(C(=O)NCCOC)cc21 (stereo not given)	x	n	n	n	79.4µM
O=C(COC(=O)c1cc(Cl)nc(Cl)c1)NCc1ccc2c(c1)OCO2	n	n	n	x	x
CCn1c(SCC(=O)N/N=C/C=C/c2ccccc2[N+](=O)[O-])nnc1-c1ccc(Cl)cc1	n	x	x	n	n
CCOC(=O)c1cccc(NC(=O)Nc2ccc3c(c2)N(C)C(=O)c2ccccc2S3)c1	x	n	n	n	u
Cc1csc2nc3cc(C(N)=O)ccc3c(=O)n12	x	n	n	n	n[12.7 µM]
COc1ccc(Cn2ncc3c4sc(C)cc4n(C)c3c2=O)cc1F	x	n	x	x	x
CCOC(=O)/C(N=Nc1ccc(C(=O)O)cc1[N+](=O)[O-])=C(\C)O	n	n	n	x	u
COc1ccccc1C(=O)NNC(=O)c1ccc(NS(=O)(=O)c2cccs2)cc1	x	n	n	n	n
SMILES	L3MBTL1 block	JMJD2A Tudor	HP1b binding inh	BAZ2B inh	G9a block
COc1ccc(CNCC(O)COCc2cccs2)cc1 (stereo not given)	n	1.58µM	n	u	u
C#CCOCCOCCOCCNc1nc(N2CCN(C(=O)C([C@@H](C)O)n3cc([C@@H](N)CCCCN)nn3)CC2)nc(N2CCN(C(=O)C([C@@H](C)O)n3cc([C@@H](N)CCCCN)nn3)CC2)n1 (stereo not given in full)	n	50µM	n	x	x
Cc1ccc(S(=O)(=O)N/N=C2/CC(c3ccccc3)Oc3ccccc32)cc1[N+](=O)[O-] (stereo not given)	x	n	n	u	40µM
Cc1c(N)c(C(C)(C)C)cc(C(C)(C)C)c1[N+](=O)[O-]	n	n	n	n	n
O=C1CN(C(=O)c2cc([N+](=O)[O-])ccc2Cl)C(c2ccc(F)cc2)c2cc(F)ccc2N1 (stereo not given)	n	n	n	n	u
O=[N+]([O-])c1ccc(N/N=C/c2ccccc2O)cc1	x	n	n	n	n
Cc1nc2nc(CC(=O)O)[nH]n2c(=O)c1[N+](=O)[O-]	n	18µM	n	n	n[12.7 µM]
COC(=O)c1ccc(OC)c(Cn2c(=O)n(-c3cccc(Cl)c3)c(=O)c3c2c2cc(C)ccc2n3C)c1	x	n	n	n	n
CCC(C)NC(=O)CSc1nc2cc3c(cc2c(=O)n1CCCC(=O)NCCc1ccc(OC)c(OC)c1)OCO3 (stereo not given)	x	n	n	n	n
CCOc1ccc(C2C(C(=O)c3ccco3)=C(O)C(=O)N2CCN2CCOCC2)cc1OCC (stereo not given)	x	n	n	n	40µM

Assay outcomes (PubChem BioAssay)
